{
  "source": "PubChem BioAssay (Tox21)",
  "note": "Some compounds were tested as several samples or in several runs, with calls that do not always agree. Calls of active or inactive are those of the source. A call without a number means that no potency is given here. Calls follow the shape of the full dose curve. Starred links: 1 amine or outer side, 2 acyl side, 3 side chain; linkers in the order of their positions; H or OH if unused. Positions of bridges follow the written chain, without caps; N, C: chain ends. Non-standard residues stand in square brackets, D forms with d. Residues, ends and D or L forms follow the SMILES beside them. Chains are numbered I, II in the order given. Actinocin(9to1) = Cc1c2oc3c(C)ccc(C(=O)[*:1])c3nc-2c(C(=O)[*:2])c(N)c1=O; NMeV = CN[C@H](C(=O)O)C(C)C; Sar = CNCC(=O)O",
  "data": [
    {"target": "Androgen receptor (Homo sapiens) (UniProt P10275)", "sequence (P10275 whole entry, looked up)": "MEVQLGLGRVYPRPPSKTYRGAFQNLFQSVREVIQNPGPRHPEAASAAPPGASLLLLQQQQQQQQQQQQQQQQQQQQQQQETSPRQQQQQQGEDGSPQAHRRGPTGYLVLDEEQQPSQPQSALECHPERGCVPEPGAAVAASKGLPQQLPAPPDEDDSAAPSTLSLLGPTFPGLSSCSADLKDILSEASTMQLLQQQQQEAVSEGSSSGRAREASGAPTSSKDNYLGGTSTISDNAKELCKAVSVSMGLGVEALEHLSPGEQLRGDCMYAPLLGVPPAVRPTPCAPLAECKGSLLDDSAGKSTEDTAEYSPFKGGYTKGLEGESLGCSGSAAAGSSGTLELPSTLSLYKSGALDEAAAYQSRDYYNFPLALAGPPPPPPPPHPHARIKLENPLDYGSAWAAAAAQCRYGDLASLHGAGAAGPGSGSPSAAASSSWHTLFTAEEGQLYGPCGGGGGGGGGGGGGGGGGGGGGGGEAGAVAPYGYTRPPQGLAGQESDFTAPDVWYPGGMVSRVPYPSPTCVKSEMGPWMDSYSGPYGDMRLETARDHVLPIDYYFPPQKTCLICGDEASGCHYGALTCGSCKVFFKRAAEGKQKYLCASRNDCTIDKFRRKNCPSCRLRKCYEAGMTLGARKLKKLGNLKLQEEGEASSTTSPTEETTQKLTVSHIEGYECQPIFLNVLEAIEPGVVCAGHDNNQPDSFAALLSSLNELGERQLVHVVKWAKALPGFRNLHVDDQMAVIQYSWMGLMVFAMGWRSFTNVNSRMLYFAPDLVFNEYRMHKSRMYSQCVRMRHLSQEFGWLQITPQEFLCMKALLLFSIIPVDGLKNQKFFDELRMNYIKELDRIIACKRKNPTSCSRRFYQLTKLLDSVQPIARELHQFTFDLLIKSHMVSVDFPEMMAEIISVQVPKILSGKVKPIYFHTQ", "experiment": "qHTS assay to identify small molecule agonists of the androgen receptor (AR) signaling pathway in the presence of an antagonist (AID 1259381); also: nearly all actives have a fitted effect of over 15% in size; also: potency is read from the fitted curve at half-maximal effect", "details": "MDA-kb2 MMTV-luciferase, AR agonist + nilutamide, 16 h; series mostly up to 92.4 µM; activation: at the top concentration", "excerpt": "National Center for Advancing Translational Sciences [NCATS] NIH Chemical Genomics Center [NCGC] U.S. Environmental Protection Agency [EPA] National Institutes of Environmental Health Sciences [NIEHS] National Toxicology Program [NTP] Assay overview: Androgen receptor (AR) is an important member of nuclear receptor family. Its signaling plays a critical role in AR-dependent prostate cancer and other androgen related diseases. Considerable attention has been given in the past decades to develop methods to study and screen for the environmental chemicals that have the potential to interfere with metabolic homeostasis, reproduction, developmental and behavioral functions. Therefore AR binding assay for screening against androgen agonists and antagonists can be used to identify potential endocrine disruptors. MDA-kb2 cells (from ATCC, deposited by Wilson et al.) are human breast carcinoma cells that were stably transfected with a luciferase reporter gene under control of the MMTV promoter that contains response elements for both androgen receptor (AR) and glucocorticoid receptor (GR). This particular screening for measuring luciferase reporter gene activity using MDA-kb2 cells against Tox21 10K library compounds is a confirmation study on agonist mode screening in the presence of AR-antagonist compound (Nilutamide) at 3.0uM final concentration.\nAssay Protocol Summary: MDA-kb2 cells (cells cultured without CO2) were dispensed at 3,000 cells/well in 4uL of culture medium into white wall/solid-bottom 1536-well plates (Corning Life Sciences, Corning, NY) using a Multidrop Combi (Thermo Fisher Scientific Inc., Waltham, MA) dispenser. The assay plates were incubated at 37C and 0% CO2 for 5hr. One uL of 3.0uM (final concentration) Nilutamide or assay buffer was added using two separate tips of Flying Reagent Dispenser (FRD, Aurora Discovery, San Diego, CA). Then 23nL of compounds dissolved in DMSO at 15 concentrations and positive controls were transferred to the assay plates using a Pintool station (Wako, San Diego, CA). The assay plates were incubated at 37C and 0% CO2 for 16hr. For luciferase read, 4uL/well ONE-Glo reagent (Promega Corporation, Madison, WI) was added to each well of the assay plates using FRD. After 30min incubation at room temperature, the luminescence signal was measured using a ViewLux plate reader (PerkinElmer, Shelton, CT).", "values": [
      {"molecule": "CCOc1ccccc1C(N)=O", "Potency": "inactive"},
      {"molecule": "Oc1c(Cl)cc(Cl)c(Cl)c1Cc1c(O)c(Cl)cc(Cl)c1Cl", "Potency": "inactive"},
      {"molecule": "CCN(CC)CCOc1ccc(/C(=C(\\Cl)c2ccccc2)c2ccccc2)cc1", "Potency": "inactive"},
      {"molecule": "Cc1cc(OCCOCC[N+](C)(C)Cc2ccccc2)ccc1C(C)(C)CC(C)(C)C", "Potency": "inactive"},
      {"molecule": "COc1cc(C(=S)N2CCOCC2)ccc1O", "activation": "0.259% [at 42.5 µM] (inactive)"},
      {"molecule": "CCC(C)(Oc1ccc(C2(c3ccc(OC(C)(CC)C(=O)O)cc3)CCCCC2)cc1)C(=O)O", "note": "(stereo unspecified)", "activation": "-0.0095% [at 42.5 µM] (inactive)"},
      {"molecule": "CCCCCCCCCCCCc1ccccc1O", "Potency": "inactive"},
      {"molecule": "Nc1ccc(O)cc1", "Potency": "5.04 µM (active) and inactive"},
      {"molecule": "C#CC(C)(CC)OC(=O)c1ccccc1C(=O)O", "note": "(stereo unspecified)", "activation": "0.0547% [at 42.5 µM] (inactive)"},
      {"molecule": "CCN(CC)C(=S)SSC(=S)N(CC)CC", "Potency": "inactive"},
      {"molecule": "Nc1nc(=S)c2[nH]cnc2[nH]1", "Potency": "inactive"},
      {"molecule": "CCN(CC)C(=O)Nc1ccc(OCC(O)CNC(C)(C)C)c(C(C)=O)c1", "note": "(stereo unspecified)", "activation": "0.677% [at 42.5 µM] (inactive)"},
      {"molecule": "Cc1c2oc3c(C)ccc(C(=O)N[C@@H]4C(=O)N[C@H](C(C)C)C(=O)N5CCC[C@H]5C(=O)N(C)CC(=O)N(C)[C@@H](C(C)C)C(=O)O[C@@H]4C)c3nc-2c(C(=O)N[C@@H]2C(=O)N[C@H](C(C)C)C(=O)N3CCC[C@H]3C(=O)N(C)CC(=O)N(C)[C@@H](C(C)C)C(=O)O[C@@H]2C)c(N)c1=O", "note": "(I: T[dV]P[Sar][NMeV] / II: T[dV]P[Sar][NMeV]; ester I:1-I:C, II:1-II:C; linker I:N-II:N via Actinocin(9to1))", "Potency": "inactive"},
      {"molecule": "Oc1ccc(Cl)cc1Cc1cc(Cl)ccc1O", "Potency": "inactive"},
      {"molecule": "C=CC(=O)OCCCCCCOC(=O)C=C", "Potency": "inactive"},
      {"molecule": "COc1ccc(Cc2cnc(N)nc2N)cc1OC", "activation": "-0.174% [at 42.5 µM] (inactive)"},
      {"molecule": "OCC(CO)N[C@H]1C[C@](O)(CO)[C@@H](O)[C@H](O)[C@H]1O", "activation": "-0.056% [at 42.5 µM] (inactive)"},
      {"molecule": "CCCC(=O)c1ccccc1", "activation": "-0.924% (inactive)"},
      {"molecule": "Cc1ccc(S(=O)(=O)Oc2ccc(N=Nc3ccc(-c4ccc(N=Nc5c(O)ccc6cc(S(=O)(=O)O)cc(S(=O)(=O)O)c56)c(C)c4)cc3C)cc2)cc1", "Potency": "inactive"},
      {"molecule": "CCCCCCCCCCCCCC[P+](CCCC)(CCCC)CCCC", "Potency": "inactive"},
      {"molecule": "CC(C)(O)CCC(C)(C)O", "activation": "-0.141% (inactive)"},
      {"molecule": "CC(=O)Nc1ccc(C(=O)CCl)cc1", "Potency": "inactive"},
      {"molecule": "BrC1CCC(Br)C(Br)CCC(Br)C(Br)CCC1Br", "note": "(stereo unspecified)", "Potency": "inactive"},
      {"molecule": "Cc1ccc(-c2cc(C(F)(F)F)nn2-c2ccc(S(N)(=O)=O)cc2)cc1", "Potency": "inactive"},
      {"molecule": "Cc1c(O)cccc1C(=O)N[C@@H](CSc1ccccc1)[C@H](O)CN1C[C@H]2CCCC[C@H]2C[C@H]1C(=O)NC(C)(C)C", "Potency": "inactive"},
      {"molecule": "CN1C(=O)c2ccc([N+](=O)[O-])cc2C1=O", "activation": "-0.611% (inactive)"},
      {"molecule": "CC(C)CCOCc1ccccc1", "activation": "1.05% (inactive)"},
      {"molecule": "O=C(O)Cn1cnnn1", "activation": "-0.606% [at 42.5 µM] (inactive)"},
      {"molecule": "CCOc1ccc2c(c1)C(C)=CC(C)(C)N2", "Potency": "inactive"},
      {"molecule": "Nc1cc(Cl)c(-c2cc(Cl)c(N)cc2Cl)cc1Cl", "Potency": "inactive"},
      {"molecule": "O=Cc1ccc(Cl)cc1", "activation": "-1.55% (inactive)"},
      {"molecule": "COC(=O)c1cccc(C(=O)OC)c1", "Potency": "inactive"},
      {"molecule": "CC1=CC(=O)c2ccccc2C1=O", "Potency": "inactive"},
      {"molecule": "CCc1ccc(C(c2ccc(CC)cc2)C(Cl)Cl)cc1", "Potency": "inactive"},
      {"molecule": "CC1COC(=O)O1", "note": "(stereo unspecified)", "activation": "6.54% (inactive)"},
      {"molecule": "O=Nc1ccc(Nc2ccccc2)cc1", "Potency": "inactive"}
    ]}
  ]
}
